Here are results for 20 compounds from PubChem BioAssay (NCATS).

A short description of test [1]: qHTS Screen of the MIPE 4.0 Collection Against Ewings Sarcoma (RDES) (AID 1259252). Also: nearly all actives have a fitted effect of over 35% in size. The essentials:
(§1)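 Dose series incubated 48 h with cells in RPMI plus 5% FBS, glutamine and penicillin/streptomycin; cell viability then quantified via CellTiter-Glo.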
In general terms: In qHTS, concentration-response curves come from the screen itself.

The nature of test [2]: qHTS Screen of the MIPE 4.0 Collection Against Ewings Sarcoma (TC71) (AID 1259253). Also: nearly all actives have a fitted effect of over 40% in size. Summed up: as §1
The nature of test [3]: qHTS Screen of the MIPE 4.0 Collection Against Ewings Sarcoma (EW8) (AID 1259255). Also: nearly all actives have a fitted effect of over 35% in size. The essentials:
as §1

A short description of test [4]: qHTS Screen of the MIPE 4.0 Collection Against Ewings Sarcoma (TC32) (AID 1259256). Also: nearly all actives have a fitted effect of over 45% in size. Summed up: as §1
The nature of test [5]: P-glycoprotein substrates identified in KB-8-5-11 adenocarcinoma cell line, qHTS therapeutic library screen (AID 1346987). Also: nearly all actives have a fitted effect of over 65% in size. Summed up:
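Human cervical adenocarcinoma KB-8-5-11 cells, selected in colchicine to over-express P-gp and assayed without it, were exposed for 72 h to titrated compounds. An ATP-based luminescent viability signal gave AC50.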

A short description of test [6]: NS1 protein of Zika virus - qHTS assay to identify small molecule inhibitors in human HEK 293 cells (AID 1347053). Also: nearly all actives have a fitted effect of over 55% in size. Summed up: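 TR-FRET signal from two anti-ZIKV NS1 antibodies quantified NS1 in HEK 293 cells 24 h after MR766 infection at MOI = 0.5; compounds were added 1 h before virus. Uninfected cells and infected cells defined the NS1 normalization range.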

“And” between values parts separate entries of the source, which are not always exact repeats. Equal values may be shown once. Records with an inconclusive call do not appear. The source holds several records for some structures; these can differ, active in one and inactive in another. The source made the active and inactive calls. Calls follow the shape of the dose curve; as a rule, active = well fitted curve in the direction sought with a large enough effect; inconclusive = small, poorly fitted or top-dose-only effect, or another doubt; inactive = no such curve, though single readings can be large; an effect the other way counts as inactive or inconclusive.
Potency is read from the fitted curve at half-maximal effect.

As for `COc1cc2c(Nc3ccc(NC(=O)c4ccccc4)cc3)ncnc2cc1OCCCN1CCOCC1`, the Potency was 23500 nM (active) in test [1], 16600 nM (active) in test [2], 1050 nM (active) in test [3] and 3320 nM (active) in test [4]. Further, in test [5], the Potency result is “inactive”.

Turning to `NC(=O)c1cccc2cn(-c3ccc([C@@H]4CCCNC4)cc3)nc12`, the Potency in test [1] is 1870 nM (active); in test [2] it was 3720 nM (active); in test [3], 7430 nM (active); in test [4], 2350 nM (active); in test [6], 11800 nM (active). Moreover, the Potency result in test [5] was “inactive”.

As for `Cc1cc(C(=O)N2CCN(c3cccc(Cl)c3)CC2)n(-c2ccccc2)n1`, the Potency was 743 nM (active) in test [1]; 6620 nM (active) in test [2]; 1180 nM (active) in test [3]; 372 nM (active) and 1.3 µM (active) in test [5]. Also, in test [4], the Potency entry is “inactive”.

For the compound `Cc1cc(Nc2nc(N[C@@H](C)c3ccc(F)cc3)c(C#N)cc2F)n[nH]1`, the Potency was 1660 nM (active) in test [1]; 13200 nM (active) in test [2]; 1050 nM (active) in test [3]; 1320 nM (active) in test [4]; 935 nM (active) and 580 nM (active) in test [5]. For the same compound, in test [6], the Potency entry was “inactive”.

As for `Cc1coc2c1C(=O)C(=O)c1c-2ccc2c1CCCC2(C)C`, the Potency entry in test [1], in test [2], in test [3] and in test [6] was “inactive” in each case. Moreover, the Potency in test [4] was 3.7 nM (active); in test [5], “inactive and 9.2 µM (active)”.

Consider `COc1ccc(F)c(F)c1C(=O)c1cnc(NC2CCN(S(C)(=O)=O)CC2)nc1N`, for which the Potency in test [1] was 2640 nM (active); in test [2] it was 1180 nM (active); in test [3], 3720 nM (active); in test [4], 2350 nM (active); in test [5], 3.72 µM (active) and 4.11 µM (active); in test [6], 14800 nM (active).

Turning to `CNC(=O)c1c(F)cccc1Nc1nc(Nc2cc3c(cc2OC)CCN3C(=O)CN(C)C)nc2[nH]ccc12`, the Potency is 20900 nM (active) in test [1]; 20900 nM (active) in test [2]; 7430 nM (active) in test [3]; 1320 nM (active) in test [4]; 16.6 µM (active) and 18.4 µM (active) in test [5]. Besides, the Potency result in test [6] is “inactive”.

As to `CNC(=O)c1nn(C)c2c1C(C)(C)Cc1cnc(Nc3ccc(N4CCN(C)CC4)cc3)nc1-2`, the Potency in test [1] was 1660 nM (active); in test [2], 1870 nM (active); in test [3], 2960 nM (active); in test [4], 2350 nM (active); in test [5] it was 2.35 µM (active) and 1.46 µM (active).

On to `Cc1cc(Nc2cc(CN3CCOCC3)c3nc(C)c(Cc4ccc(Cl)cc4F)n3n2)n[nH]1`, for which the Potency in test [1] was 16600 nM (active); in test [2], 14800 nM (active); in test [3], 3320 nM (active); in test [4] it was 3720 nM (active); in test [5], 13.2 µM (active) and 16.4 µM (active).

For `Cc1c(C)n(Cc2ccc(-c3ccccc3C(=O)O)cc2)c2ccc(C(=O)N[C@@H](C)c3ccc([N+](=O)[O-])cc3)cc12`, the Potency result in test [1], in test [2], in test [3], in test [4], in test [5] and in test [6] was “inactive” throughout.

`Cc1c(CN2CCN(S(C)(=O)=O)CC2)sc2c(N3CCOCC3)nc(-c3cnc(N)nc3)nc12`: the Potency in test [1] was 59 nM (active); in test [2], 66.2 nM (active); in test [3], 66.2 nM (active); in test [4] it was 37.2 nM (active); in test [5], 41.8 nM (active) and 291 nM (active).

For `O=C(Cc1ccc(-c2ccc(OCCN3CCOCC3)cc2)cn1)NCc1ccccc1`, the Potency was 23.5 nM (active) in test [1]; 37.2 nM (active) in test [2]; 23.5 nM (active) in test [3]; 23.5 nM (active) in test [4]; 18.7 nM (active) and 580 nM (active) in test [5]; 74.3 nM (active) in test [6].

With `O=C(Nc1ncc(-c2cc(C(F)F)nn2-c2c(Cl)cccc2Cl)s1)C1CC1`, the Potency in test [1] is 418 nM (active); in test [2], 743 nM (active); in test [3], 469 nM (active); in test [4], 469 nM (active); in test [5], 662 nM (active) and 731 nM (active); in test [6], 1050 nM (active).

In the case of `COc1cc(Nc2ncc(F)c(Nc3ccc4c(n3)N(COP(=O)(O)O)C(=O)C(C)(C)O4)n2)cc(OC)c1OC`, the Potency is 11800 nM (active) in test [1]; 16600 nM (active) in test [2]; 7430 nM (active) in test [3]; 3320 nM (active) in test [4]; 1.66 µM (active) and 2.31 µM (active) and 13 µM (active) in test [5]. Further, the Potency result in test [6] is “inactive”.

Regarding `OCc1ccc(-c2ccc(-c3ccc(CO)s3)o2)s1`, the Potency in test [1] was 52.6 nM (active); in test [2], 26400 nM (active); in test [3], 7.4 nM (active); in test [4], 18700 nM (active); in test [5], “inactive and 3.17 µM (active)”. For the same compound, the Potency entry in test [6] is “inactive”.

On to `COCCOc1ccc2c(c1)ncn2-c1ccc2cccc(N3CCC(N)CC3)c2n1`, for which the Potency in test [1] is 18700 nM (active); in test [2], 14800 nM (active); in test [3], 18700 nM (active); in test [4], 23500 nM (active); in test [5], 23.5 µM (active).

On to `COc1c(OCCCN2CCOCC2)ccc2c3n(c(=NC(=O)c4cnc(N)nc4)nc12)CCN3`, for which the Potency in test [1] is 57.5 nM (active); in test [2], 1820 nM (active); in test [3], 724 nM (active); in test [4] it was 457 nM (active); in test [5] it was 0.15 µM (active).

Turning to `COc1ccc(C(=O)CC2(O)C(=O)Nc3c(Cl)ccc(Cl)c32)cc1` (configuration not stated), the Potency in test [1] is 2350 nM (active); in test [2], 3320 nM (active); in test [3] it was 1480 nM (active); in test [4] it was 1660 nM (active); in test [5], 2.64 µM (active) and 1.16 µM (active); in test [6] it was 1050 nM (active).

Take `COc1cc(-c2nn(C3CCC(N4CCN(C(C)=O)CC4)CC3)c3ncnc(N)c23)ccc1NC(=O)c1cc2ccccc2n1C` (configuration not stated): the Potency in test [1] is 1870 nM (active); in test [2], 2960 nM (active); in test [3], 6620 nM (active); in test [4], 3720 nM (active); in test [5] it was “inactive and 20.6 µM (active)”. In addition, in test [6], the Potency result is “inactive”.

Take `CCc1cc2c(cc1N1CCC(N3CCOCC3)CC1)C(C)(C)c1[nH]c3cc(C#N)ccc3c1C2=O`: the Potency entry in test [1], in test [2], in test [3], in test [4] and in test [6] was “inactive” in each case.
